# Rows were chosen to be rich in hits. Some 4.2% of all compounds tested hit in one or more screens of this group.
# Sfp inh: blocks B. subtilis Sfp PPTase activity. Q9F4F7. Biochemical Sfp PPTase activity, qHTS. Potency, µM, usual class: inhibitors. 310,000 compounds, 3.5% hits;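 also: the enzyme is Sfp with the accession as filed and its product quenches rhodamine fluorescence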
#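 With Hepes-Na pH 7.6 buffer containing 10 mM MgCl2, Sfp (15 nM) modified BHQ-2-YbbR (12.5 uM) using rhodamine-CoA (5 uM). Two reads 30 minutes apart at 525/598 nm yielded each well's rate.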
# TCR act: activators of T cell receptors; primary human leukocytes, anti-CD3, IL-2 HTRF, 48 h; Potency, µM (top dose mostly 9.22 µM), hits mostly activators; 330,000 tested, under 10 active
#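 Human primary leukocytes + a-CD3 beads + cpd, 48 hr; IL-2 in supernatant by HTRF (ex 320nm / em 665nm). No co-stimulatory signal supplied.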
# ClpP mod: qHTS Assay for Activators of ClpP; ATP-dependent Clp protease proteolytic subunit (Bacillus subtilis (strain 168)), P80244; 340,000 compounds, 1.9% hits; Potency, µM (series often up to 57.5 µM); purified B. subtilis ClpP, FRET peptide cleavage, 20 min; AID 651965, 2013; active = well fitted falling curve with a large enough effect; inconclusive = small, poorly fitted or top-dose-only effect; inactive = no such curve, though single readings can be large or run the other way; also: the source files actives as falling curves though it sought activators and does not explain the sign; nearly all actives have a fitted effect of over 65% in size
# Target sequence (P80244 whole entry, looked up): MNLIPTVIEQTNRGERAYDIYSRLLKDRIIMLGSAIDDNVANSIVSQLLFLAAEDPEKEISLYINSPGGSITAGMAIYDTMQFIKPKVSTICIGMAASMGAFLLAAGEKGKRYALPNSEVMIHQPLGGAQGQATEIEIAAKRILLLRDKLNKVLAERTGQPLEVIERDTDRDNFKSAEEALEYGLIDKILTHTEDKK
#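 Buffer: 100 mM Tris/HCl pH8, 100 mM KCl, 0.05% low protease BSA, 2.5% glycerol, 0.01% Tween-20. ClpP 10 microg/mL final; 20 min RT; delta FRET normalized to ADEP and DMSO controls.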
# uPA generation: cell surface uPA generation inhibition | cell surface uPA generation assay, qHTS | Potency, µM (doses to about 38.3 µM), usual class: inhibitors | 330,000 compounds, 0.31% hits | AID 540303; active = well fitted inhibition curve with a large enough effect; inconclusive = small, poorly fitted or top-dose-only effect; inactive = no such curve, though single readings can be large or run the other way; tested in mouse RAW 264.7 cells; also: nearly all actives have a fitted effect of over 55% in size
# A number is an active result; n = inactive; u = inconclusive; x = no result given; ! = not active in a repeat. Unless noted, calls follow the shape of the dose curve; as a rule, active = well fitted curve in the direction sought with a large enough effect; inconclusive = small, poorly fitted or top-dose-only effect, or another doubt; inactive = no such curve, though single readings can be large; an effect the other way counts as inactive or inconclusive.
SMILES,Sfp inh,TCR act,ClpP mod,uPA generation
CCc1ccc(NC(=O)Cn2nc(C(F)(F)F)c3c2CCCC3)cc1,x,x,n,x
O=C(OCc1ccccc1)[C@@H]1COC(c2ccc(Br)cc2)=N1,n,x,x,x
Cn1c(=O)n(C)c2cc(NS(=O)(=O)c3ccc(Br)cc3)c(NCc3ccccc3)cc21,x,x,n,x
COc1cc(C(=O)/C=C/c2cccnc2)c([N+](=O)[O-])cc1OC,x,n,n,8.9µM
Cc1ccc(S(=O)(=O)c2nnn3c2nc(N2CCCC2)c2sccc23)cc1C,x,x,n,x
CCOc1ccc(CNC(=O)Cc2ccc(NC(=O)N3CCSc4ncccc43)cc2)cc1,x,x,n,x
Nc1ccc(-c2nc3ccc(N)cc3o2)cc1,n,n,n,7.9µM
COc1ccc2oc(C(=O)Nc3nc(C)cs3)c(C)c2c1,x,n,n,10µM
COc1ccc(NC(=O)CCCNC(=O)Cn2cnc3sc4c(c3c2=O)CCCC4)c(OC)c1,n,n,n,n
Cc1cc(C)c(NC(=S)NCCCSC2CCCCC2)c(C)c1,44.7µM,n,x,n
Cc1cccn2c(=O)nc(SCC(=O)N3CC(C)OC(C)C3)nc12 (centres undefined),x,n,32µM,n
Cc1cc(C(=O)N/N=C/c2ccco2)n[nH]1,n,n,x,n
COc1ccc(CCCc2nnc(SCC(=O)Nc3ccc(F)cc3)o2)cc1C,x,x,n,x
CCCCN1CCc2c([nH]c3ccccc23)C1=O,n,n,20µM,n
Cc1ccc(-c2nc3ccccc3o2)cc1NC(=O)C(C)Oc1ccccc1 (centres undefined),x,x,n,x
O=C(Cn1cnc2c(nc3n2CCCCC3)c1=O)Nc1ccc(F)c(Cl)c1,x,x,n,x
Cc1ccc(-c2ccc(/C=N\NC(=O)C3C(=O)NCC3c3ccccc3)o2)cc1Cl (centres undefined),50µM,n,n,n
Cc1ccc(/C=C/C(=O)NCCc2cccc(Cl)c2)o1,20µM,n,n,n
O=c1c2ccccc2sn1-c1cc(S(=O)(=O)N2CCOCC2)ccc1N1CCCC1,0.2µM,n,n,x
CC1CC2(NC(=O)NC2=O)C(C)CN1C (centres undefined),n,n,25µM,n
CC(/C=C/c1ccco1)=N/NC(=O)c1ccc(C)nc1,n,n,n,n
COc1cc(C2CC(=O)N3CN(Cc4ccco4)CSC3=C2C#N)ccc1OCc1ccccc1 (centres undefined),3.5µM,n,n,n
Cc1ccc(OCCCCn2ccnc2)c([N+](=O)[O-])c1,56µM,n,n,n
CSc1nc(N(CCO)CCO)c2sc3nc(-c4ccco4)c4c(c3c2n1)CCC4,18µM,n,n,n
COc1ccccc1Nc1nc(C)cc(C)c1C(N)=O,n,n,n,n
SMILES,Sfp inh,TCR act,ClpP mod,uPA generation
COc1ccc(-c2coc3cc(OC(C)=O)cc(OC(C)=O)c3c2=O)cc1,n,x,x,x
CCOc1ccc(N2C(=O)CC(Sc3ccccc3C(=O)O)C2=O)c([N+](=O)[O-])c1 (centres undefined),13µM,n,n,n
Cc1ccn(CC(=O)N2CCCC(N3CCN(c4cccc(C(F)(F)F)c4)CC3)C2)n1 (centres undefined),x,x,n,x
CCOc1ccccc1N(C)C(=O)c1cc(S(=O)(=O)NCc2ccc(C)cc2)ccc1F,x,x,n,x
Cc1nn2c(=O)cc(COC(=O)c3cccc(NC(=O)COc4ccccc4C)c3)nc2s1,x,x,n,x
CC(C)(C)c1ccc(O)c(N=Cc2cc(Br)ccc2O)c1,50µM,n,n,n
CC1(C(=O)Nc2cccc(-n3cnnn3)c2)Cc2ccccc2C(=O)O1 (centres undefined),x,n,35µM,n
NC(=S)N/N=C/c1ccccc1[N+](=O)[O-],4.5µM,n,x,n
CC(=O)N1CCC2(CC1)CC(=O)c1cc(OCC(=O)N3CCCC3)ccc1O2,n,n,n,u
N#CC1=C(N)Oc2c(ccc3ccccc23)C1c1ccsc1 (centres undefined),56.2µM,n,n,n
Nc1nonc1-n1nnc(C(=O)N/N=C/c2cccc(Cl)c2)c1-c1cccs1,n,n,n,n
Cc1cc(O)c(C=O)c2c1C(=O)Oc1c(CO)c(O)c3c(c1O2)C(O)OC3=O (centres undefined),14µM,n,n,n
Cc1ccccc1OCC(=O)NCC(=O)OC(c1ccccc1)c1ccccc1,x,x,n,x
C=CCN1C(=O)/C(=c2\sc3nc(=O)c(Cc4ccccc4Cl)nn3c2=O)c2ccccc21,11µM,n,n,n
COCC(=O)N1CCC2(CCCN(C(c3ccccc3)c3ccccc3)C2)CC1,n,x,x,x
CCN1CCN(C(=O)C2CC(=O)N(c3ccc(Cl)cc3)C2)CC1 (centres undefined),n,n,x,n
CCOc1ccc(-c2nnc(N(CC)C(=O)C3CCC3)s2)cc1,40µM,n,u,n
S=c1[nH]nc(-c2ccccc2Cl)n1/N=C/C=C/c1ccco1,56µM,n,x,n
CSc1ccc2c(c1)N(CC[C@H]1CCCCN1C)c1ccccc1S2,n,x,x,x
O=C1N=C(N2CCCC2)S/C1=C\C=C\c1ccccc1,n,n,n,u
CC12CCC(=O)C=C1CCC1C2C(O)CC2(C)C1CCC2(O)C(=O)COC(=O)COCC(=O)O (centres undefined),x,n,x,n
CC(=O)c1ccc(NC(=O)CCc2c(C)nc3c(c(C)nn3-c3ccc(C)cc3)c2C)cc1,x,x,14µM,x
O=C(CSc1ccc(-c2ccco2)nn1)N1CCCCC1,u,x,n,n
Cc1ccc(NC(=O)CN2C(=O)c3ccccc3C2=O)cc1,n,n,28µM,n
Cc1[nH]c(=S)c(C#N)c(C)c1CCC#N,18µM,n,x,n
SMILES,Sfp inh,TCR act,ClpP mod,uPA generation
O=C1Nc2ccccc2N=C(c2ccccc2)C1N1CCOCC1 (centres undefined),n,n,n,n
CCOc1ccc(Cl)cc1S(=O)(=O)N1CCC(C(=O)NC2CC2)CC1,n,n,x,n
O=C(Nc1nnc(-c2ccc(Cl)cc2)o1)c1cccc(N2C(=O)CCC2=O)c1,n,n,n,n
CN(C)CCCNS(=O)(=O)c1ccc(N2CCN(Cc3ccc4c(c3)OCO4)CC2)c([N+](=O)[O-])c1,70.8µM,n,x,n
COc1ccc2c(-c3ccccc3)cc(N3CCOCC3)nc2c1,u,n,31.6µM,n
CC1=C(c2ccc(NN=C(C#N)C#N)cc2)NNC(=O)C1,n,x,x,x
CC(=O)c1ccc(OCC(O)CN2CCN(Cc3ccc4c(c3)OCO4)CC2)cc1 (centres undefined),89µM!,n,n,n
Cc1ccc(N=C2NC(=O)/C(=C/C=C/c3ccco3)S2)cc1,u,n,n,n
O=[N+]([O-])c1ccc(C[n+]2cccc3ccccc32)cc1,n,n,x,n
CCNc1nc(C#N)nc(NCC)n1,x,x,n,x
CC(C)Oc1ccc(CNC(=O)Cn2c(-c3cccs3)cc3ccccc32)cc1,x,x,35µM,x
Nc1nc2[nH]c(=S)[nH]c2c(=O)[nH]1,x,x,n,x
Cc1cc([N+](=O)[O-])nn1Cc1ccc(C(=O)N/N=C/c2ccc(O)cc2O)cc1,n,n,n,7.1µM
COC(=O)c1ccc(C(=O)O)nc1,79µM,n,n,n
COc1cc(/C=C/C(=O)Nc2nnc(CC(C)(C)C)s2)cc(OC)c1OC,45µM,n,n,n
NC(=O)CC1C(=O)N(c2ccccc2)C(=S)N1NC(=O)c1ccccc1 (centres undefined),n,n,x,n
Cc1n[nH]c(=S)n1/N=C/c1ccccc1OCc1ccc(Cl)cc1,50µM,n,n,n
Cc1nn(C)c(C(=O)N2CCOCC2)c1Cl,n,n,n,n
N#Cc1nc(-c2ccc(COc3ccccc3)o2)oc1N1CCN(c2ccccc2)CC1,x,x,15.8µM,x
COc1ccc(C2CC(=O)N3CN(Cc4ccco4)CSC3=C2C#N)cc1 (centres undefined),1.4µM,n,n,n
COc1ccc(N2C3=C(CC4=C2CCCC4=O)C(=O)CCC3)cc1,n,n,n,n

# Compound activity: PubChem, National Center for Advancing Translational Sciences (NCATS)
